TGFb inhibitor: blocks TGF-b signaling; HepG2 CAGA-GFP TGF-b/SMAD3 reporter, GFP fluorescence, 18 h; TGF-beta stimulated, 500 pg/mL final; 410,000 compounds, 1.2% hits; Potency, µM (series often up to 46.1 µM), for the others: top-dose activity, negative = inhibition, most hits filed as inhibitors; note: % is set by controls: 0 for no effect and ±100 for the full control effect; nearly all actives have a fitted effect of over 65% in size
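Cell-based qHTS in HEPG2 carrying a CAGA-GFP Smad reporter; compounds added before 500 pg/mL final TGF-beta, 18 h incubation at 37 degrees C, GFP fluorescence quantified per cell by imaging cytometry.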
HT1080NT lethal: kills 2HG-producing HT-1080-NT fibrosarcoma cells. HT-1080-NT fibrosarcoma viability, CellTiter-Glo ATP luminescence, 48 h. Potency, µM (titrated, usually from 46.1 µM), without a hit: top-dose activity, negative = less viability, most hits filed as cytotoxic. 360,000 compounds, 1.6% hits. AID 686970;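 note: NT is the 2HG producing partner of a matched IDH1 knockdown line; 0% = DMSO-treated cells and -100% = media-only wells without cells; nearly all actives have a fitted effect of over 55% in size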
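Compounds were tested in concentration-response format on HT-1080-NT cells for 48 hours at 37 degrees C. Cell viability came from CellTiter-Glo luminescence; curves were classified by r2, response magnitude and activity.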
ATXN viability: viability counter-screen for ATXN expression inhibitors; S2 cells (HEK-293 line with an ATXN2-luciferase reporter) viability, CellTiter-Fluor protease fluorescence, 24 h; Potency, µM (highest dose often 56.7 µM), most hits filed as cytotoxic; 400,000 compounds, 0.49% hits; note: nearly all actives have a fitted effect of over 40% in size
ATXN2 expr inh: inhibitors of ATXN2 expression; 360,000 compounds, 0.72% hits; Potency, µM (doses to about 57 µM), without a hit: at the highest dose activity change, negative = inhibition, actives largely listed as inhibitors; HEK-293 ATXN2-luciferase reporter, luminescence, 24 h; note: % is set by controls: 0 for no effect and ±100 for the full control effect; nearly all actives have a fitted effect of over 55% in size
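qHTS (up to 57 uM final) was run with 24 h compound exposure of reporter cells at 37 °C. Each well was multiplexed: SteadyGlo luminescence measured ATXN2-luciferase expression after a fluorogenic Gly-Phe-AFC viability readout (25 uM final).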
HepG2 tox: kills HepG2 cells in TGF-b inhibitor counter-screen. HepG2 CAGA-GFP viability, ATP luminescence, 18 h. Potency, µM (doses to about 46.1 µM), for inactives: at the highest dose activity change, negative = cytotoxicity, actives largely listed as cytotoxic. 410,000 compounds, 0.76% hits. AID 588856
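HepG2 CAGA-GFP cells (1000/well, DMEM with 1% FBS) received compound, then TGF-beta at 500 pg/mL final, and were incubated 18 hours at 37 degrees C. Viability was read by CellTiter-Glo luminescence. Media-only wells were set as complete cell-killing and DMSO as no toxicity.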
HT1080 IDH1KD tx: kills HT-1080 cells with IDH1 knockdown | Potency, µM (titrated, usually from 46.1 µM), for the others: at the highest dose activity, negative = toxicity, most hits filed as cytotoxic | 360,000 compounds, 2% hits | HT-1080 IDH1 knockdown viability, ATP luminescence, 48 h | AID 686971;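 note: 0% = DMSO wells and -100% = cell-free medium wells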
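CellTiter-Glo luminescence after 48 h compound exposure at 37 degrees C of IDH1-knockdown HT-1080 cells in 5% FBS RPMI. %Activity scaled between DMSO wells and cell-free media wells, with curves fitted and assigned curve classes.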
* marks the source's active call; other numbers are inactive results; i = inactive; u = inconclusive; x = not tested or not shown. A selection: hits, their analogues and other compounds. The true share with any hit is near 3.9%. Calls come from the whole dose curve; as a rule, active = well fitted curve in the direction sought with a large enough effect; inconclusive = small, poorly fitted or top-dose-only effect, or another doubt; inactive = no such curve, though single readings can be large; an effect the other way counts as inactive or inconclusive. Potency is the fitted concentration of half-maximal effect.

SMILES	TGFb inhibitor	HT1080NT lethal	ATXN viability	ATXN2 expr inh	HepG2 tox	HT1080 IDH1KD tx
COc1cc(=O)n2c(c1C(=O)N(C)Cc1nonc1C)CCN(C(=O)c1cccc(C)c1C)CC2	x	x	i	x	x	x
CC(CCc1ccc(O)cc1)NCCC(c1ccccc1)c1ccccc1 (stereo unspecified)	u	21µM*	u	u	-88%	21µM*
CN1N=C(N)c2cn(C3OC(COP(=O)(O)O)C(O)C3O)c3ncnc1c23 (stereo unspecified)	0.28µM*	-24%	i	16%	-41%	u
Oc1ccc(C=NNC(=S)Nc2ccccc2)nc1	4%	u	i	x	-43%	4.6µM*
CCOC(=O)c1cc(-c2ccccc2)n(CCCC(=O)Nc2ccc(C)cc2C)c1C	0%	x	x	x	-26%	x
Cc1ccccc1Nc1sc(C(=O)c2ccc(F)cc2)c(N)c1C(=O)NCCc1ccccc1	u	x	u	-29%	13µM*	x
COc1cccc(NC(=O)N(Cc2c[nH]c3ccccc23)C2CCCCCC2)c1	u	x	u	2%	-54%	x
Cc1ccc2c(c1)c1c(n2CC(O)Cn2c(C)nc3ccccc32)/C(=N\O)CCC1 (stereo unspecified)	u	21µM*	u	-37%	-96%	u
COc1cccc(-c2nc(S(=O)(=O)c3ccccc3)c(NCc3ccccc3)o2)c1	-3%	x	i	2%	-6%	x
Cc1cccc(NC(=O)c2ccc3[nH]c(C)cc(=O)c3c2)c1	16%	x	i	-9%	-3%	x
CCCCCCC(=O)N1CCC(c2nc3c(nnn3Cc3ccccc3Cl)c(=O)[nH]2)CC1	u	13µM*	i	4%	-92%	11µM*
Brc1ccc(CSc2nnc(-c3ccccn3)n2Cc2ccco2)cc1	u	u	i	-16%	-20%	11µM*
CCC(=O)N1c2ccc(S(=O)(=O)CCC(=O)NCc3ccc(OC)cc3)cc2CC1C (stereo unspecified)	18%	x	i	6%	-4%	x
CCN(CC)CCNC(=O)c1cc(-c2ccc(Br)s2)nc2ccccc12	u	18µM*	x	x	-128%	u
COc1ccc(-c2nc(SCCOc3cc(C)ccc3C(C)C)n3[nH]c(=O)cc3n2)cc1	u	x	u	u	-21%	x
Cc1ccc(S(=O)(=O)Nc2cccc3ncccc23)cc1	2%	1%	i	-17%	-3%	-8%
Cc1cccc(C(=O)N(Cc2nc(-c3ccc(Cl)cc3)no2)C(C)C)c1	u	x	i	u	-8%	x
O=C(CN1C(=O)c2ccccc2S1(=O)=O)c1ccc2c(c1)OCCCO2	u	7%	i	0.28µM*	-15%	6%
C=CCCC(=O)Nc1nc(C)c(-c2csc(Nc3cc(Cl)ccc3OC)n2)s1	-20%	-9%	u	-26%	-17%	u
Cc1ccc(CNC(=O)Cc2ccc(-n3c(=O)[nH]c4ccsc4c3=O)cc2)cc1	u	3.7µM*	i	-14%	-2%	4.1µM*
COC(=O)[C@@]1(Cc2ccccc2)[C@H]2C(=O)N(Cc3ccccc3)C(=O)[C@H]2[C@H]2CN=C(SCc3ccccc3)N21	u	0%	i	-4%	-30%	-9%
COc1ccc(CC2(CO)CCN(Cc3ccc4c(c3)CCO4)CC2)cc1	0%	u	x	-26%	-12%	21µM*
Cc1cc(C(=O)CN2C(=O)CN(C)C2=O)c(C)n1-c1cccc(S(=O)(=O)N2CCOCC2)c1	-2%	2%	i	x	-2%	-2%
CCN1CCN(CC(=O)Nc2ccc(-c3cccc4c(=O)cc(N5CCOCC5)oc34)c3sc4ccccc4c23)CC1	x	x	x	-15%	x	x
Cc1cc(C(=O)Nc2nc(-c3ccccn3)cs2)ccc1[N+](=O)[O-]	u	-19%	u	u	-26%	u
